Here are results for 15 compounds from PubChem BioAssay (NCATS).

Several values for one entry are separate records, joined by “and”; a condition that tells them apart may be missing. Equal entries are not always repeated. Records with an inconclusive call do not appear. Activity calls are given as the source filed them. The call rests on the fitted dose curve; in most records, active means well fitted curve in the direction sought with a large enough effect; inconclusive means small, poorly fitted or top-dose-only effect, or another doubt; inactive means no such curve, though single readings can be large; an effect the other way counts as inactive or inconclusive.

A short description of assay [1]: Cell Viability - LYMP2-003 (AID 965).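 Further: cells exposed to compounds for 24 h before reading; nearly all actives have a fitted effect of over 50% in size.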 In outline: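 Human lymphoblastoid LYMP2-003 cells, 2500/well, exposed to compounds for 24 h at 37 C in complete medium. Viability read as intracellular ATP by CellTiter-Glo luminescence; AC50 from Hill-equation fits of qHTS concentration-response data.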
The nature of assay [2]: Cell Viability - LYMP2-004 (AID 966). Further: nearly all actives have a fitted effect of over 65% in size. In outline: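 qHTS cytotoxicity: human lymphoblastoid line, 24 hr compound treatment, 37 C, complete medium. Viability read as cellular ATP via luciferase luminescence; tetraoctylammonium bromide served as positive control.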
Assay [3] is described as follows: Cell Viability - LYMP2-005 (AID 967). A digest of the protocol: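 Human lymphoblastoid LYMP2-005 cells, 2,500 per well in complete medium, rested 5 h at 37C then compound-treated 24 h at 37C. Intracellular ATP read by CellTiter-Glo luminescence after 30 min at room temperature; AC50 from Hill-equation fits of concentration-response data.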
A short description of assay [4]: Cell Viability - LYMP2-009 (AID 968). Further: nearly all actives have a fitted effect of over 55% in size.
A short description of assay [5]: Cell Viability - LYMP2-011 (AID 969). Further: nearly all actives have a fitted effect of over 60% in size. In outline: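 In this qHTS cytotoxicity format, compounds are tested across concentrations on human lymphoblastoid cells in complete medium for 24 hours at 37 C. Viability is taken as cellular ATP measured by luciferase luminescence.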
Assay [6] in a line: Cell Viability - LYMP2-013 (AID 970). Further: nearly all actives have a fitted effect of over 55% in size. In outline:
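Cytotoxicity is scored as a concentration-dependent drop in intracellular ATP in human lymphoblastoid cells after 24 hr compound exposure at 37 C. ATP is quantified by luciferase luminescence, and AC50 values come from Hill-equation modeling.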

A short description of assay [7]: Cell Viability - LYMP2-015 (AID 971). Further: nearly all actives have a fitted effect of over 55% in size. A digest of the protocol:
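Cells are seeded at 2500 per well and incubated 5 hr at 37 C. Compounds are added across a concentration series for 24 hr at 37 C. CellTiter-Glo is added, and luminescence is read after 30 min at room temperature.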

Assay [8] is described as follows: Cell Viability - LYMP2-017 (AID 972). Further: nearly all actives have a fitted effect of over 55% in size. In outline: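 Cytotoxicity is scored as a concentration-dependent drop in cellular ATP in a human lymphoblastoid line after 24 hr treatment at 37 C. Values are AC50s from Hill-equation modelling.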
The nature of assay [9]: Cell Viability - LYMP2-021 (AID 974). In outline:
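Loss of cellular ATP, measured with a luciferase-based CellTiter-Glo readout, serves as the toxicity signal in human lymphoblastoid cells treated for 24 hours at 37 C. Potency is reported as AC50 from a standard Hill model.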

Assay [10] is described as follows: Cell Viability - LYMP2-023 (AID 975). Further: nearly all actives have a fitted effect of over 55% in size. In outline:
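Steps: seed 2500 human lymphoblastoid cells per well, incubate 5 hr at 37 C, add compound for 24 hr at 37 C, add CellTiter-Glo, hold 30 min at room temperature, read luminescence. AC50 derived by Hill modelling.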
Potency means the concentration at half of the fitted maximal effect.

With `C=CCN=C=S`, the Potency result in assay [1], in assay [2], in [3], in [4], in [5] and in assay [6] was “inactive” in each case. Also, the Potency entry in assay [7], in assay [8], in assay [9] and in assay [10] was “inactive” throughout.

Consider `O=C1C2CC=CCC2C(=O)N1SC(Cl)(Cl)Cl` (stereo not given), for which the Potency was 12.6 µM (active) in [1]; 10 µM (active) in assay [2]; 12.6 µM (active) in assay [3]; 6.31 µM (active) and 5.01 µM (active) in [4]; 6.31 µM (active) in [5]; 5.01 µM (active) and 6.31 µM (active) in assay [6]. The Potency in [7] is 3.98 µM (active); in assay [8], 3.16 µM (active) and 5.01 µM (active); in assay [9] it was 3.98 µM (active) and 5.01 µM (active); in [10], 3.98 µM (active) and 7.94 µM (active).

`O=C(O)C(Cl)(Cl)Cl`: the Potency result in [1], in assay [2], in assay [3], in assay [4], in assay [5] and in assay [6] was “inactive” throughout. Moreover, the Potency entry in [7], in assay [8], in [9] and in assay [10] was “inactive” throughout.

In the case of `NNC(N)=O`, the Potency result in [1], in assay [2], in assay [3], in assay [4], in [5] and in assay [6] was “inactive” in each case. Moreover, the Potency entry in [7], in [8], in [9] and in assay [10] was “inactive” each time.

For the compound `[O]=[Cd]`, the Potency result in assay [1], in assay [2], in assay [3], in assay [4], in assay [5] and in assay [6] was “inactive” each time. The Potency entry in assay [7], in assay [8], in [9] and in assay [10] was “inactive” each time.

With `O=C1CCO1`, the Potency entry in assay [1], in assay [2], in assay [3], in assay [4], in [5] and in assay [6] was “inactive” each time. Also, the Potency result in assay [7], in [8], in assay [9] and in assay [10] was “inactive” each time.

As to `CC(C)(C)c1cc(O)ccc1O`, the Potency entry in [1] and in assay [10] was “inactive” throughout. Further, the Potency in [2] was 39.8 µM (active); in assay [4], 50.1 µM (active); in [6], 50.1 µM (active); in assay [7], 50.1 µM (active); in assay [8] it was 50.1 µM (active); in assay [9], 50.1 µM (active).

In the case of `[O]=[Cr](=[O])([OH])[O][Cr](=[O])(=[O])[OH]`, the Potency in [1] is 12.6 µM (active) and 20 µM (active) and 7.94 µM (active); in [2], 10 µM (active) and 15.8 µM (active) and 6.31 µM (active); in [3] it was 10 µM (active) and 15.8 µM (active); in assay [4] it was 10 µM (active) and 6.31 µM (active); in assay [5], 10 µM (active) and 12.6 µM (active) and 7.94 µM (active); in [6] it was 15.8 µM (active) and 10 µM (active). The Potency in assay [7] is 10 µM (active); in [8], 12.6 µM (active); in [9] it was 12.6 µM (active) and 10 µM (active); in assay [10], 12.6 µM (active) and 10 µM (active).

For the compound `CCCCCl`, the Potency result in assay [1], in [2], in assay [4], in [5], in assay [6] and in assay [7] was “inactive” throughout. Moreover, the Potency entry in assay [8], in [9] and in [10] was “inactive” each time.

Consider `C[C@]12CCC(=O)C[C@@H]1CC[C@@H]1[C@@H]2CC[C@]2(C)[C@@H](O)CC[C@@H]12`, for which the Potency entry in [1], in assay [2], in assay [3], in assay [4], in assay [5] and in assay [6] was “inactive” in each case. In addition, the Potency result in [7], in [8], in assay [9] and in assay [10] was “inactive” each time.

`C[C@H]1CCC[C@H](O)CCCCCc2cc(O)cc(O)c2C(=O)O1`: the Potency result in assay [1], in [2], in assay [3], in assay [4], in [5] and in assay [6] was “inactive” in each case. Besides, the Potency result in [7], in assay [8], in assay [9] and in assay [10] was “inactive” in each case.

For the compound `O=CC=O`, the Potency entry in assay [1], in assay [2], in assay [3], in assay [4], in [5] and in assay [6] was “inactive” throughout. Besides, the Potency result in assay [7], in assay [8], in [9] and in assay [10] was “inactive” throughout.

With `COC1=CC(=O)O[C@@H](/C=C/c2ccccc2)C1`, the Potency entry in [1], in [2], in assay [3], in assay [4], in assay [5] and in assay [6] was “inactive” each time. Besides, the Potency entry in assay [7], in [8], in [9] and in assay [10] was “inactive” throughout.

For the compound `O=C/C=C/c1ccccc1`, the Potency entry in assay [1], in assay [2], in assay [3], in assay [4], in assay [5] and in [6] was “inactive” throughout. Further, the Potency result in assay [7], in [8], in assay [9] and in [10] was “inactive” in each case.

Consider `ClCC1CO1` (stereo not given), for which the Potency entry in assay [1], in assay [2], in assay [5], in assay [6], in assay [7] and in assay [8] was “inactive” throughout. Also, the Potency result in [9] and in assay [10] was “inactive” throughout.
